HTT ATP protect: qHTS Multiplex Assay to Identify Dual Action Probes in a Cell Model of Huntington: Cytoprotection (ATP); PC12 HTT-Q103 induced, cytoprotection, ATP luminescence, 40 h; Potency, µM (doses to about 56.4 µM), inactives show cytoprotection (ATP increase), hits mostly activators; hit rate 0.14% among 230,000; further: % of control where 0% means no effect; nearly all actives have a fitted effect of over 45% in size
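Stable PC12 Q103-GFP cells in serum-supplemented, phenol red-free DMEM; induction by tebufenozide at 100 nM final; compound dose series; cell viability quantified luminescently from ATP.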
HttQ103 aggreg: qHTS Multiplex Assay to Identify Dual Action Probes in a Cell Model of Huntington: Aggregate Formation (GFP). Potency, µM (titrated, usually from 46.1 µM), for the others: at the highest dose activity change, negative = inhibition, usual class: inhibitors. PC12 HttQ103-GFP aggregates, Acumen cytometry, 40 h. hit rate 1.1% among 220,000; further: on the % scale 0 is the no-effect control and ±100 the full control effect; nearly all actives have a fitted effect of over 60% in size
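Aggregate formation scored by laser-scanning cytometer (488 excitation, 500–530 emission) in lysed PC12 cells expressing Q103-GFP after 100 nM tebufenozide induction; library tested in dose series, with ATPLite reagent added in the multiplex.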
Epigenetic derep: Quantitative High-Throughput Screen for Regulators of Epigenetic Control. murine LDR cells, GFP reporter derepression, 30 h. Potency, µM (highest dose often 53.9 µM), for inactives: at the highest dose GFP activation, actives largely listed as activators. hit rate 0.2% among 280,000. AID 1865, 2009; further: % of control where 0% means no effect; nearly all actives have a fitted effect of over 60% in size
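Murine LDR cells carrying a silenced, genomically integrated CMV-driven GFP reporter were exposed to compound for 30 hours at 37 C. After PBS washes, GFP-positive cells (20–120 um objects) were counted by laser-scanning microplate cytometry.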
PTAP TSG101 blk: qHTS Assay for Iinhibitors of HIV-1 Budding by Blocking the Interaction of PTAP/TSG101; Potency, µM (titrated, usually from 115 µM), without a hit: at the top dose activity change, negative = inhibition, usual class: inhibitors; 340,000 tested, under 10 active; Fluorescence polarization, FITC-PTAP peptide / Tsg101 binding; active means well fitted inhibition curve with a large enough effect in the main read-out, with a control signal flat, not every such curve was filed as active; inconclusive means small, poorly fitted or top-dose-only effect, or effect the other way, or a change in a side signal; inactive means no such curve, though single readings can be large or run the other way; further: % of control where 0% means no effect
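FP read-out: FITC-PTAP peptide, 50 nM final, binding Tsg101 binding domain, 10 uM final; 20 min, r.t.; 10 mM HEPES pH 7.5, 0.15 M NaCl, 0.01% Tween 20, 3 mM EDTA, 0.1 mM TCEP.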
PINK1 modulator: A Quantitative High throughput Screen to Identify Chemical Modulators of PINK1 Expression; PINK1 immunofluorescence, high-content cytometry, 24 h; Potency, µM (titrated, usually from 76.6 µM), for inactives: top-dose activation (PINK1 increase), hits mostly activators; hit rate 0.2% among 410,000; active means well fitted activation curve with a large enough effect; inconclusive means small, poorly fitted or top-dose-only effect; cell line not stated here; further: % of control where 0% means no effect; nearly all actives have a fitted effect of over 65% in size
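PINK1 protein, normally rapidly degraded, was detected by immunofluorescence after 24 hour compound treatment of a stable cell line. Titration data (5 concentrations) came from laser-scanning cytometry, with CCCP-treated wells as controls.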
Anesthetic bind: qHTS Assay for Identification of Novel General Anesthetics. hit rate 0.074% among 350,000. Ferritin light chain (Equus caballus), P02791. apoferritin/1-aminoanthracene competitive binding, fluorescence. Potency, µM (titrated, usually from 77.5 µM), for the others: at the top dose activity change, negative = displacement, usual class: inhibitors; further: on the % scale 0 is the no-effect control and ±100 the full control effect; nearly all actives have a fitted effect of over 20% in size
Target sequence (P02791 2-175 limits assumed): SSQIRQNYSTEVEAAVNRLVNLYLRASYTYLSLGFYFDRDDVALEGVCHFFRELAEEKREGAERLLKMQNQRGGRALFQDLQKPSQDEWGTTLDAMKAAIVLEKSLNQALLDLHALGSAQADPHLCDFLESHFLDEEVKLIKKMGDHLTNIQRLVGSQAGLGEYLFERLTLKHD
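Steps: apoferritin (10 uM) was premixed with half-saturated 1-AMA in PBS, compounds were pin-transferred, plates stood 10 min at room temperature, fluorescence was read at 380/535 nm, and curves were fitted with a Hill equation.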
* hit, by the source's call; u = inconclusive; x = no result given; [ ] = dose if it differs, or a comment. Only a selection was taken, and hits are over-represented in it overall. Unless noted, the call rests on the fitted dose curve; in most records, active means well fitted curve in the direction sought with a large enough effect; inconclusive means small, poorly fitted or top-dose-only effect, or another doubt; inactive means no such curve, though single readings can be large; an effect the other way counts as inactive or inconclusive. Potency means the concentration at half of the fitted maximal effect.

SMILES	HTT ATP protect	HttQ103 aggreg	Epigenetic derep	PTAP TSG101 blk	PINK1 modulator	Anesthetic bind
COc1ccc(CNC(=O)COC(=O)Cc2ccc(Cl)cc2Cl)cc1	-87%[1.9 µM]	0.56µM*	1%	-7%	0%	-13%
CCN(CC)c1ccc2cc(-c3nc(-c4ccc(OC)cc4)cs3)c(=O)oc2c1	-9%[10 µM]	2.8µM*	u	u	u	-6%
Cc1ccc(C)c(-n2nnnc2Sc2nnnn2-c2ccccc2)c1	-88%[10 µM]	20µM*	-1%	-6%	-5%	-16%
O=C(CSc1nc2c([nH]c3ccccc32)c(=O)n1-c1ccccc1)N1CCCC1	x	x	1%	x	1%	3%
O=S(=O)(NCc1ccccc1)c1ccc(NC(=S)NCc2ccco2)cc1	x	x	x	1%	4%	8.9µM*
O=C1c2ccsc2SCCN1Cc1c(F)cccc1Cl	x	x	x	-3%	0%	-12%
CCCCN1C(=O)/C(=C/C=C2/CC(C)(C)CN2C)SC1=S	-4%[10 µM]	-13%	14µM*	u	13%	u
CCOC(=O)C1CCCN(C(=O)Nc2ccccc2)C1 (centres undefined)	x	0.63µM*	0%	-3%	4%[38.3 µM]	-12%
CC(=O)Nc1ccc(/C=C2\C=Cc3ccccc32)cc1	x	x	x	x	3%	x
N[C@@H](Cc1cc(CP(=O)(O)O)cc(-c2ccccc2Cl)c1)C(=O)O	32µM*	x	8%	x	x	-2%
COCc1ccc(CN2CCOc3ccc(C4=Cc5ccccc5C4)cc3C2)o1	x	x	x	x	1%	x
Nc1c(C(=O)Nc2ccc(F)c(F)c2)sc2nc(-c3ccncc3)ccc12	x	x	4%	x	1%	-3%
Cc1nc(C)c(C(=O)Nc2ccc(Oc3ccccc3)cc2)o1	5%[10 µM]	u	-10%	-7%	5.6µM*	-1%
Cc1ccc2[nH]c3c(c2c1)CN(C(=O)CC1(c2ccccc2)CC(=O)N(Cc2cccnc2)C1=O)CC3 (centres undefined)	x	x	x	x	3%	x
COCCc1nn2c(=O)cc(COC(=O)C(c3ccccc3)c3ccccc3)nc2s1	x	x	1%	x	3%	u
O=C(c1ccnc(-n2cnnn2)c1)N1CCOc2ccc(C(O)CCc3ccccc3)cc2C1 (centres undefined)	x	x	x	x	1%	x
CC(=O)c1cc2c(cc1NC(=O)Cn1nc(-c3ccc(C)cc3)ccc1=O)OCO2	x	x	x	-2%	3%	2%
COc1ccc(CCn2c(C)cc(C(=O)CSc3nc(N)cc(=O)[nH]3)c2C)cc1	-59%	7.1µM*	-1%	1%	2%[38.3 µM]	-16%
O=C(Nc1ccccc1)Nc1nnc(CSCc2ccccc2Cl)s1	5%[10 µM]	u	-1%	0%	u	-1%
Cc1ccc(NC(=S)NC(NC(=O)c2ccccc2)C(Cl)(Cl)Cl)c(C)c1 (centres undefined)	22%[10 µM]	-22%	-1%	0%	40µM*	-7%
O=C(Nc1ccccc1)N1CCC(c2nc(-c3ccc(S(=O)(=O)N4CCOCC4)cc3)no2)CC1	-52%	-23%	6%	-4%	13µM*	u
O=C(CC(=O)c1cc(Cl)ccc1O)c1ccccc1	4%[10 µM]	11µM*	5%	-3%	x	-10%
c1ccc(C2OC3c4cccc5cccc(c45)C3N2c2ccccc2)cc1 (centres undefined)	25%[10 µM]	11µM*	-1%	-3%	9%	-10%
Cc1cnc(C)c(-c2cccc3c2OC(CNC(=O)CN2C(=O)c4ccccc4C2=O)C3)n1 (centres undefined)	x	x	x	x	-1%	x
